# Reference: ChEMBL document CHEMBL4513216, “Probing the Open Global Health Chemical Diversity Library for Multistage-Active Starting Points for Next-Generation Antimalarials” (ACS Infect Dis, 2020)
# The campaign covered roughly 68,000 compounds. About 2,700 (4%) showed an effect of 50% or more. The sample as a whole holds a higher share of strong results than the screen did.
# Test system: Plasmodium berghei
# Assay: Screen against P. berghei liver stage (PbLuc), transformed with Luciferase, at 2uM
# Type: functional, HepG2
# Conditions: tested at 2 uM
row,SMILES,INHIBITION
1,Cc1ccc(CNc2cnn(CC(F)F)c2)cc1C,55.43%
2,CC(Cn1cccn1)NC(=O)Nc1nccs1 (stereo unspecified),43.93%
3,CCN(CC)C(=O)[C@@H]1C[C@@H](n2cc(-c3cccc(OC)c3)nn2)CN1,57.75%
4,COc1ccc(C[C@H]2CN(C(=O)c3ccncc3)CC[C@@H]2OC)cc1,-9.66%
5,Cc1nc(CC(C)C)sc1C(=O)N1CCC1,11.18%
6,COc1cccc(-c2noc(C3CCN(Cc4cccs4)C3)n2)c1 (stereo unspecified),11.1%
7,Cc1cc(C)c2nc(CN3CCCC(c4cc[nH]n4)C3)cc(O)c2c1 (stereo unspecified),-45.64%
8,COc1ccc(CNC(C)c2ccc3[nH]c(=O)[nH]c3c2)cc1 (stereo unspecified),3.9%
9,O=C(Nc1ccccc1)C1CN(Cc2nccs2)CC12CCOCC2 (stereo unspecified),11.9%
10,Cn1ccnc1CN(Cc1cccnc1)CC1CCCO1 (stereo unspecified),41.82%
11,CCCS(=O)(=O)NC(C)C(=O)NCc1ccc(N2CCN(C)CC2)nc1 (stereo unspecified),-34.5%
12,CCn1c(C)cc(C(=O)N2CCC(Nc3ccc(C)nn3)CC2)c1C,13.88%
13,O=c1nc(SCc2cccnc2)c2c(n1CCO)CCCC2,13.46%
14,CCC(=O)Nc1ccc(C(C)NC(=O)COC)cc1 (stereo unspecified),-64.67%
15,CCc1cnc(CN(C(C)=O)C2CCN(Cc3nccn3C)C2)o1 (stereo unspecified),10.22%
16,Cc1cc(CN2C[C@H](N3CCOCC3)[C@@H]3OCCC[C@@H]32)oc1C,-0.23%
17,c1ncn(CC2CCCCN2Cc2noc(C3CC3)n2)n1 (stereo unspecified),62.13%
18,O=C1CC(c2ccc(C(=O)O)cc2)c2ncn(-c3ccccc3)c2N1 (stereo unspecified),-29.53%
19,COCC(=O)N1CCCCC1c1ccnc(Nc2ncc(C)s2)n1 (stereo unspecified),60.74%
20,O=C(NCCN1CCOCC1)c1ccc(-n2ccc3ccccc32)s1,52.4%
21,CCn1cc(-c2nn3c(C(F)(F)F)nnc3s2)cn1,-21.49%
22,O=C(NCC1OCCc2cn(CC3CCOCC3)nc21)c1ccncc1 (stereo unspecified),56.71%

row,SMILES,INHIBITION
1,O=C(CCc1n[nH]c2c1CCCC2)N1C[C@H]2CC[C@@H](C1)N(CC1CC1)C2,35.94%
2,CN1C(=O)[C@@H]2CC[C@H]1CN(Cc1cccc(OCc3ccccn3)c1)C2,26.75%
3,COc1ccc(C2=CCN(C(=O)C3CCS(=O)(=O)C3)CC2)cc1 (stereo unspecified),-7.13%
4,CC(C)c1nn(C)c(N(C)C)c1CNCc1ccc(N(C)C)nc1,-4.43%
5,Cc1cccc(CN2CCO[C@H]3[C@@H](OCc4ccncc4)CC[C@@H]32)n1,15.78%
6,CN(C)C(=O)CNC(=O)c1nc(C2CC2)n(-c2ccccc2Cl)n1,65.76%
7,Cc1cccc2c1cnn2CCCNC(=O)c1cnn(C)c1,2.66%
8,CCOC(C)c1nccn1Cc1noc(CC)n1 (stereo unspecified),-12.93%
9,O[C@@H]1C[C@@H](c2nc(-c3ccc(F)cc3)no2)N(C2CCOCC2)C1,51.2%
10,CN(Cc1nc2ccccc2[nH]1)C(=O)CN(C)c1ccc(Cl)cn1,60.71%
11,N#Cc1ccc(C(=O)N2CCC3(CC2)C(=O)Nc2ccccc23)cn1,24.88%
12,Cc1cncc(Oc2ccc(CN)cc2)n1,32.31%
13,CNC(=O)C1CCC(NC(=O)c2cc(C3CC3)n(C(C)(C)C)n2)CC1 (stereo unspecified),37%
14,Cc1nc2c(c(NC3CC3)n1)CCN(C(=O)C1(C#N)CC1)CC2,-5.44%
15,CCCC(NC(=O)NCc1cccc(N(C)C)n1)c1ccccn1 (stereo unspecified),-40.08%
16,O=S1(=O)COCCN1Cc1ccc(F)c(F)c1,22.52%
17,CC(C)Nc1cc(N2CCC(n3cc(C4CCCC4)nn3)CC2)ncn1,-1.21%
18,CC(C)Oc1ncnc2c1CCN(Cc1ccc(F)cc1)CC2,1.08%
19,CN(Cc1nc(C2CC2)no1)C1CCS(=O)(=O)C1 (stereo unspecified),31.27%
20,COc1cc(C2SCC(=O)Nc3n[nH]cc32)cc(OC)c1O (stereo unspecified),-33.37%
21,Cc1nc[nH]c1CN(Cc1ccc(F)cc1)C1CC(C)(C)NC(C)(C)C1,-24.35%
22,CC(C)n1nnnc1-c1ccc(NC(=O)CC(F)(F)F)cc1F,-16.15%

row,SMILES,INHIBITION
1,Cc1nc(N2CCOCC2)nc2c1CCN(C(=O)C1CCCCC1)CC2,36.99%
2,CCc1nc(C)sc1CN1CC[C@](O)(CC)[C@H](O)C1,20.36%
3,COC(=O)c1ccc(C(=O)NCc2ccco2)nc1,-44.93%
4,Cc1nc(N)ncc1C(=O)N1CCCC1(C)C(=O)N(C)C (stereo unspecified),50.17%
5,CCCn1ncc(C2CC(=O)NCc3nc4cc(C)ccn4c32)c1C (stereo unspecified),48.21%
6,CC(c1ccncc1)N(C)S(C)(=O)=O (stereo unspecified),-22.2%
7,CCN(Cc1noc(CC(C)C)n1)C[C@]1(O)CCCN2CCCC[C@@H]21,6.33%
8,O=C(C1CCC1)N1CCN(Cc2ccc(F)cc2)[C@H]2CS(=O)(=O)C[C@H]21,5.17%
9,CC(C(=O)N1CCCC1)N1CCC(c2nccn2CC2CCC2)CC1 (stereo unspecified),-19.54%
10,N#Cc1ccc(N2CCC3(CCC(=O)N3CCN3CCCC3)CC2)nc1,52.96%
11,O=C(NCc1nnc2n1CCCCC2)N1CCc2ccccc2C1,25.61%
12,Cc1nn(C)c(C)c1-c1cnc(C2CCCN(C)C2)cn1 (stereo unspecified),22.81%
13,Fc1ccc2[nH]c(C3CCCN3CCc3ccccn3)nc2c1 (stereo unspecified),-55.56%
14,NC(=O)COc1ccc(CNCc2ccc(F)c(F)c2)cc1,-52.95%
15,O=C(NCc1ccon1)c1c(F)cc(Br)cc1F,1.04%
16,COc1cccc(-n2nnc(C(=O)N3CCOC(C)C3)c2C)c1 (stereo unspecified),32.64%
17,Cc1nccn1-c1nccnc1C1CCN(Cc2ccc(F)cc2)CC1,-42.32%
18,CN(CCOc1ccc(F)cc1)S(=O)(=O)c1cnn(C)c1,-11.34%
19,COc1cccc2ccc(CN3CCN(c4ncccn4)CC3)nc12,38.8%
20,NC(=O)C(NC(=O)COC1CCCCC1)c1ccccc1 (stereo unspecified),35.94%
21,COc1cc(C(C)NCc2c[nH]nc2C)ccc1OCCO (stereo unspecified),32.26%
22,COCCNC(=O)Cn1cc(NC(=O)c2ccc(C(C)(C)C)cc2)cn1,-38.81%

row,SMILES,INHIBITION
1,Cc1ccc(NC2CCN(C(=O)COCC3CC3)CC2)nn1,15.28%
2,Cc1nc(CN2CCOC(c3ccc(Cl)cc3)C2)oc1C (stereo unspecified),5.28%
3,CNC(=O)c1cc2c(nc1NCC(C)C)CCN(C)CC2,20.21%
4,CS(=O)(=O)c1cccc(S(=O)(=O)NC(=O)CC2CCCCC2)c1,-20.19%
5,O=C(CCNC(=O)c1ccccc1N1CCOCC1)NC1CCCC1,58.76%
6,COc1ccc(CNC(Cc2ccsc2)c2ncccc2C)cc1OC (stereo unspecified),-31.69%
7,Cc1cnc(C2(C)CCN(Cc3cscn3)CC2)s1,50.32%
8,Cc1cn2c(n1)CCC(NC(=O)CCn1cncn1)C2 (stereo unspecified),19.64%
9,Cn1ccc(CS(=O)(=O)Cc2ccccc2)cc1=O,36.53%
10,CCCS(=O)(=O)N(C)C(=O)CCc1ccsc1,8.59%
11,Cc1cnc(NC2CCN(CC(=O)Nc3ccccc3)CC2)nc1C,76.82%
12,N[C@H]1CN(C(=O)Cc2ccc(CO)cc2)C[C@@H]1C1CC1,39.97%
13,CCN(CC)c1ccc(C(=O)N2C[C@H]3CC[C@@H](C2)N(CCOC)C3)cc1,-34.04%
14,Cn1cc(N2CCC3(CCCN(Cc4ccoc4)C3)C2=O)cn1 (stereo unspecified),25.4%
15,CCOc1nnc(CN2CCC(c3cc4ccccc4[nH]3)CC2)s1,38.33%
16,COc1c(CNC2CCc3ccccc32)c(C(C)C)nn1C (stereo unspecified),24.65%
17,Cn1cc(CNC2CCCN(Cc3noc(C4CC4)n3)C2)cn1 (stereo unspecified),2.08%
18,c1ccc(CN2Cc3ccnn3CC(COCc3cccnc3)C2)nc1 (stereo unspecified),50.32%
19,O=C(c1ccc2c(c1)OCCO2)N1CCCC(n2ccnc2)C1 (stereo unspecified),78.98%
20,CCCN1C[C@@H]2CC[C@H]1CN(C(=O)c1ccc(N(C)CCO)cc1)C2,6.73%
21,Cc1nc2c(C)cccc2cc1C(=O)N1CCC2(CCN(C)CC2)C1,-30.77%
22,CCOCCCNC(=O)C1(C)CCC(=O)N1c1ccccc1OC (stereo unspecified),-15.25%

row,SMILES,INHIBITION
1,CCc1cc(CNC(=O)NCC(c2ccco2)N2CCCC2)[nH]n1 (stereo unspecified),42.11%
2,Cn1c2ncccc2c(=O)n1CC(=O)NCCc1c(F)cccc1F,-0.83%
3,CCC(NC1CCCC1)c1ccc(S(C)(=O)=O)cc1 (stereo unspecified),58.65%
4,COCCC(C)NS(=O)(=O)c1ccc(C)c(N(C)C)c1 (stereo unspecified),52.6%
5,CCC(CC)c1cc(CNC(=O)N2CCC(CO)CC2)on1,-11.8%
6,CCc1nc(C)c(CN2CCN(c3ncnc4scc(C)c34)CC2)[nH]1,-33.43%
7,Cn1c(-c2ccccc2Cl)nc2cc(C(=O)NCC3(C)COC3)cnc21,21.24%
8,COc1c(CNC2CCOc3ccccc32)c(C)nn1C (stereo unspecified),64.08%
9,Cc1nn(C)c(C)c1-c1cnc(C2CCCN(S(C)(=O)=O)C2)cn1 (stereo unspecified),51.15%
10,COCCCNC(=O)C1CCN(CC2(O)CCC(C)CC2)CC1 (stereo unspecified),54.69%
11,O=C(c1ccc(F)cc1F)N1C[C@@H](O)[C@H](N2CCOCC2)C1,13.51%
12,CC(NC(=O)N1CCC(OCc2ccccc2)CC1)c1nncn1C (stereo unspecified),29.11%
13,Cc1cc(NC(=O)CN2CCCC2c2c(C)nn(C)c2C)on1 (stereo unspecified),26.76%
14,O=C(c1cccc(CNCC=Cc2ccccc2)c1)N1CCCC1,4.49%
15,CCn1ccnc1CNCC1CCCN1c1cccnn1 (stereo unspecified),39.92%
16,CC(C)c1noc(CCC(=O)NC(C)c2nnc3n2CCC3)n1 (stereo unspecified),45.48%
17,CCC(C)NC(=O)c1cc(S(=O)(=O)N2CCCC2)c(C)s1 (stereo unspecified),53.12%
18,CC(C)N1CCC(CC(=O)N2CCC(C(O)c3nccn3C)CC2)CC1 (stereo unspecified),15.11%
